Screens: PubChem BioAssay, National Center for Advancing Translational Sciences (NCATS)
Hits are enriched below; roughly 21% of the tested compounds scored in any of these assays.
NS1 function inh = inhibitors of influenza NS1 protein function; 0.4% of 270,000 active; Potency, µM (highest dose often 46.1 µM), inactives show top-dose activity, positive = more growth; AID 2326; calls by dose curve; further: potency means the concentration at half of the fitted maximal effect; actives are rising curves; nearly all actives have a fitted effect of over 50% in size
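Recovery from NS1-induced slow growth read by OD600 in budding yeast switched to galactose assay medium (pH 6.0, -URA) at 1:100 dilution. Compound 23 nl per well; the matching strain lacking NS1 serves as control.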
CHX counter = affects cycloheximide protein synthesis inhibition readout, counter-screen. cell reporter, cycloheximide protein synthesis inhibition counterscreen. max response, %. 12% of 300,000 active; in the data active means max response mostly above about 13%, no sharp cut-off; inactive means mostly below about 14%; further: read at 38.3 µM for the half of the compounds with a filed dose; 0% is about no effect
Pf growth 48h = P. falciparum growth inhibition at 48 hours (one generation); P. falciparum luciferase growth in erythrocytes, 48 h; Potency, µM (highest dose often 28.7 µM), inactives show at the highest dose activity change, negative = inhibition, usual class: inhibitors; 5.9% of 310,000 active; further: potency means the concentration at half of the fitted maximal effect; on the % scale 0 is the no-effect control and ±100 the full control effect
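Luminescence readout; reporter = integrated firefly luciferase in P. falciparum. RBC culture at 2% hematocrit, 0.1% parasitemia final, 37 C/5% CO2; decreased signal taken as growth inhibition.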
Shiga toxin inh = blocks Shiga toxin action in Vero cells; 9.2% of 290,000 active; Vero cells, Shiga toxin protein synthesis inhibition reporter; inhibition, % at 38.7 µM; in the data active means inhibition mostly above about 28%, no sharp cut-off; inactive means mostly below about 43%; further: 0% is about no effect
Pf growth 96h = P. falciparum growth inhibition at 96 hours; Potency, µM (doses to about 28.7 µM), inactives show at the top dose activity change, negative = inhibition, most hits filed as inhibitors; 6.9% of 320,000 active; P. falciparum luciferase reporter growth, 96 h; AID 504834; further: potency means the concentration at half of the fitted maximal effect; on the % scale 0 is the no-effect control and ±100 the full control effect
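Infected RBCs, 2% Hct / 0.05% parasitemia final; luciferase-reporter P. falciparum; cpd 96 h, 37 C, 5% CO2; luciferase detection reagent; luminescence.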
An asterisk follows results filed as active; ? = inconclusive; / = not tested or not shown. Unless noted, the call rests on the fitted dose curve; in most records, active means well fitted inhibition curve with a large enough effect; inconclusive means small, poorly fitted or top-dose-only effect, or another doubt; inactive means no such curve, though single readings can be large or run the other way.

SMILES | NS1 function inh | CHX counter | Pf growth 48h | Shiga toxin inh | Pf growth 96h
Cc1cc(C(=O)N/N=C2\CCCc3ccccc32)c(C)o1 | 7% | 26* | 89% | 51 | 49%
COc1ccc(Nc2ccc([N+](=O)[O-])cn2)cc1 | -23% | 37* | 73% | 38* | -17%
CCO[C@@H]1OC(C(=O)NCc2ccccc2)=C[C@H](C2CCCCC2)[C@H]1CCCO | 1% | -2 | ? | -20 | 9.3µM*
CCCC(=O)Nc1sc2c(c1C#N)CCCC2 | -5% | 33* | 44% | 74* | 39%
CC(NC(=O)c1cccc(S(=O)(=O)N2CCN(Cc3ccccc3)CC2)c1)c1ccc(Cl)cc1 (centres undefined) | / | / | ? | / | 0%
CC1(C)OC(C)(C)/C(=C\c2ccc(OCC(N)=O)cc2)C1=O | / | / | -14% | / | -10%
Cc1nc2ccccn2c1-c1csc(Nc2cccc(O)c2)n1 | 3% | 2 | 0% | 32 | 0%
O=c1c2ccccc2nc(-c2ccccc2)n1/N=C/c1ccc([N+](=O)[O-])cc1 | -1% | 1 | 21% | -4 | -21%
Cc1nc(C)n(C(C)CNS(=O)(=O)c2ccc(C)c(C)c2)n1 (centres undefined) | -12% | -3 | 8% | 12 | -31%
CN(C)c1ccc(/C=N\NC(=O)c2ccc(Cn3cc(Cl)cn3)cc2)cc1 | -25% | -2 | -9% | -4 | 0%
CC(C)n1cnc2cc(NCc3ccco3)ccc21 | -7% | 41* | 62% | 72* | 38%
CC(=O)Nc1ccc(NC(=O)c2cc(C3CC3)nc3c2cnn3C(C)C)cc1 | / | / | ? | / | -25%
C/C(=N\NC(=O)c1cccc(N/N=C(\C)c2ccco2)c1)c1ccco1 | / | 29* | 0% | 90* | 7%
c1ccc2sc(-c3ccncc3)nc2c1 | -8% | 44* | 82% | 51* | 117%
Cc1ccccc1Nc1nnc(-c2ccc(C(=O)NCCO)cc2)c2ccccc12 | -1% | 5 | -21% | 3 | 0%
Cc1cc2c3c(c1C)C1(C(=O)N3C(C)(C)CC2C)C(C#N)=C(N)OC2=C1C(=O)CC(C)(C)C2 (centres undefined) | -6% | -2 | 13µM* | 16 | 9.3µM*
Cc1ccc(N(CC(=O)NCc2ccccc2)C(=O)c2csnn2)cc1 | 21% | 15 | 4% | 31 | 0%
Cc1ccc(-n2nc3c(c2NC(=O)c2c(-c4ccccc4Cl)noc2C)CSC3)cc1 | -18% | 21 | 13µM* | -3 | 20%
COc1cc(C(=O)NNC(=O)c2ccc(NC(=O)C(C)(C)C)cc2)cc(OC)c1OC | -5% | 1 | 22% | 1 | 9%
NCCCCCc1cn([C@@H](CCC(=O)O)C(=O)NCCCCCCCCCCC(=O)N2CCNCC2)nn1 | / | / | 18% | / | 3%
CC(=O)N1CCN(C(=O)c2cccc(S(=O)(=O)Nc3c(C)n(C)n(-c4ccccc4)c3=O)c2)CC1 | / | / | 55% | / | 2%
CCc1ccc(C2C(C#N)=C(N)C(C#N)(C#N)C3=CCC(C(C)(C)C)CC32)cc1 (centres undefined) | 17% | 16 | 13µM* | 23 | 13µM*
Cc1cccc(C(=O)NCC(c2ccco2)N(C)C)c1 (centres undefined) | / | 6 | -12% | 7 | 38%
CCOC(=O)c1nc2ccccc2nc1C | 3% | -2 | -5% | -1 | -7%
CCCOC(=O)NC(CC)COC(=O)Nc1cccc(C)c1C (centres undefined) | -4% | 7 | 6% | 25 | 9.3µM*
SMILES | NS1 function inh | CHX counter | Pf growth 48h | Shiga toxin inh | Pf growth 96h
O=C(NCCCn1ccnc1)Nc1ccc(Cl)c(Cl)c1 | -36% | -3 | 12µM* | -21 | 2.1µM*
NC(=O)C1=C[C@@H](c2ccc(Br)cc2)C[C@@H](OCCCCO)O1 | -1% | 7.8* | 0% | 19 | 0%
Cc1cccc(NC2=C(NCCO)C(=O)c3ccccc3C2=O)c1 | -23% | 2 | 4.7µM* | 25 | -14%
O=Cc1sc(Nc2ccccc2)nc1Cl | -30% | 18* | 0% | 25 | 3%
O=C(Nc1ccccc1)c1cnc2n(c1=O)CCS2 | -30% | 15 | 94% | 47 | 141%
CC(=O)c1ccc(N(CC(=O)NCCc2ccccc2)C(=O)c2csnn2)cc1 | 20% | 1 | ? | 20 | 9.3µM*
Cc1cc(C)c(NC(=O)c2ccccc2C(=O)c2ccccc2)c(C)c1 | / | -1 | ? | 2 | -20%
CC[C@H](C)[C@@H]1NC(=O)[C@H](Cc2ccc(O)cc2)NC(=O)[C@@H](N)CSSC[C@@H](C(=O)N2CCC[C@H]2C(=O)N[C@@H](CC(C)C)C(=O)NCC(N)=O)NC(=O)[C@H](CC(N)=O)NC(=O)[C@H](CCC(N)=O)NC1=O | / | -6 | / | 8 | /
COc1ccc(N(C(=O)c2cccc([N+](=O)[O-])c2)S(=O)(=O)c2cccs2)cc1 | 3% | -2 | 8% | 14 | 5%
Nn1c(Nc2ccccc2)nc2sc3c(c2c1=O)CCCC3 | 1% | 21* | 9% | 43 | 5%
CCC(CC)NC(=O)COn1nnc2ccc(S(=O)(=O)N3CCOCC3)cc21 | / | / | 1% | / | 7%
COc1cccc(Nc2ncc(C#N)c(N)n2)c1 | -5% | 39* | 7% | 81* | ?
Cc1cccc(Nc2nc(-c3sc(C)nc3C)cs2)c1 | 8% | 29* | 18% | 50* | ?
COc1ccc(-c2cn(-c3ccc(OC)cc3)c3[n+]2-c2ccccc2CC3)cc1 | 11% | -1 | 1.2µM* | -5 | 0.41µM*
O=C(Nc1ccc(N2CCCCC2)cc1)c1cncc(Br)c1 | -10% | 28 | 173% | 141* | /
C/C(=N\NC(=O)c1nn(C)c(C)c1Br)c1cccc(NC(=O)c2ccoc2C)c1 | 8% | 46* | 14% | 24* | ?
CCc1cccc(NC(=O)c2ccc3c(=O)n4c(nc3c2)CCCCC4)c1 | -5% | 38* | ? | 76* | -15%
COC(=O)[C@@H]1C[C@@H](c2ccccc2)[C@H](C)C1(C)C | / | / | -1% | / | 13%
Cn1c(C(=O)O)ccc1S(=O)(=O)N1CCCCCC1 | -1% | -1 | 2% | -10 | -15%
COCCn1c(C(=O)N2CCCC2)cc2c1C[C@H]1CN(C(=O)c3ccccc3)[C@@](Cc3ccc(F)cc3)(C(=O)OC)[C@@H]21 | -28% | -5 | 1.7µM* | -16 | 4.7µM*
COc1cc(CNc2ccccc2SC)cc(OC)c1OC | -3% | -2 | / | -11 | ?
COc1cc(C(=O)N(CCN(C)C)CC2CCCN(Cc3ccccc3F)C2)ccc1C (centres undefined) | 15% | -1 | 10µM* | 10 | -17%
O=C1CC[C@H](O)CCN1[C@H](CSc1ccccc1)Cc1ccccc1 | 7% | 5 | ? | 7 | ?
CSc1ccc(C2=CC(=O)C[C@H](c3ccc(Cl)cc3)C2)cc1 | / | / | ? | / | -4%
O=C(c1ccc(Cl)cc1[N+](=O)[O-])N1CCOCC1 | / | 5 | -10% | -3 | 6%
Cc1ccc(-c2ccccc2NC(=O)CS(=O)CC(=O)Nc2ccc(C)c(Cl)c2)o1 (centres undefined) | -25% | -7 | -5% | -9 | 12%
O=C(c1ccccc1)c1coc2ccc(O)c(CN3CCOCC3)c12 | 0% | 16 | ? | 22 | 11%
CC(C)[C@@H](Br)C(=O)NCC(=O)O | 0% | / | / | / | /
Cc1cccc(NC(=O)CCS(=O)(=O)c2ccccc2)c1 | 0% | 30* | 90% | 47* | -2%
